# Compounds without any hit were thinned out: in the full panel of roughly 83,000, 20% have a hit.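 Step 1: grow cells in 96-well plates. Step 2: add test compound at a single concentration. Step 3: incubate 48 h. Step 4: record percent growth.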 The source made the active and inactive calls. Rule for the calls: active = growth percent below 10; inactive = the rest.
# Tested on: MDA-MB-468 breast
# Experiment: NCI-60 one-dose screen, 48 h (100 = growth as untreated, 0 = no growth, -100 = all killed)
# Settings: 10 µM unless noted
row,Compound,growth
1,O=c1oc2cc(OS(=O)(=O)C3CC3)ccc2c2c1CCCCCC2,39% (inactive)
2,CC1=C(O)C(=O)C(C(C#N)(C#N)C(C#N)C#N)C1 (stereo unspecified),102% (inactive)
3,NC(=S)N/N=C(\c1ccc(Cl)cc1)C1CC1,18.5% (inactive)
4,O=C1OCC2=C1C(c1cccc(Cl)c1)c1cc3c(cc1N2CCO)OCCO3 (stereo unspecified),9.02% (active)
5,CC(C)(C)Nc1nc2c(OCCc3ccccc3)cccn2c1-c1cccc(Oc2ccccc2)c1,-12.7% (active)
6,COC(=O)/C(=C\c1c(C)[nH]c2ccccc12)S(=O)(=O)c1ccccc1,23.4% (inactive)
7,CS(=O)(=O)c1ccc(-c2cnn3ccc(-c4cccc(S(=O)(=O)C5CC5)c4)nc23)cc1,27.7% (inactive)
8,CC(C)C1=CC2=C(C=O)C[C@@H]3[C@](C)(CCC[C@@]3(C)C(=O)OCC#CCN3CCCC3)[C@H]2CC1,51.3% (inactive)
9,NC1=C(/C(N)=N/O)C(c2ccccc2)c2ccc3ccccc3c2O1 (stereo unspecified),-1.49% (active)
10,CCCCCCCCCCCCCCCC[N+]1(C)CCN(SN2CC[N+](C)(CCCCCCCCCCCCCCCC)CC2)CC1,52.2% (inactive)
11,CSc1nc2nc3c(nc2c(=O)n1C)C(=O)c1ccccc1C3=O,-58.4% (active)
12,CCOC(=O)CCCC(=O)OCC,116% (inactive)
13,Clc1nccc2c(-c3csc(-c4c[nH]c5ccccc45)n3)c[nH]c12,29.2% (inactive)
14,CCCn1cnc2c(c1=N)C(c1ccc(Cl)cc1)c1sc3c(C)cccc3c1O2 (stereo unspecified),30.9% (inactive)
15,Cc1cccc2nc3ccccc3c(Nc3ccc(NS(C)(=O)=O)cc3)c12,67.9% (inactive)
16,COc1ccc2c(c1)c(CC(=O)O)c(C)n2C(=O)c1ccc(Cl)cc1,96.4% (inactive)
17,Cc1nc2ccccc2c(/C=C/c2ccc(C(F)(F)F)cc2)c1C(=O)/C=C/c1ccccc1,-51% (active)
18,CCNc1nc(N2CC(=O)Nc3cc(OC)ccc32)c2ccccc2n1,1.34% (active)
19,CCOc1ccc(Br)cc1/C=C(\C#N)c1ccc([N+](=O)[O-])cc1,51.7% (inactive)
20,COC(=O)c1nc(=S)[nH]c(C(=O)OC)c1C(=O)c1ccccc1,97.3% (inactive)
21,O=C(Nc1ccc(-n2ccc3c(NC(=O)c4ccccc4)nccc32)cc1)c1ccc(Cl)c(C(F)(F)F)c1,-9.71% (active)
22,CCN(CC)Cc1cccc(C(=O)OC)c1,97.2% (inactive)
23,O=C(O)CSCSCC(=O)O,91.2% (inactive)
24,O=C1[C@@H]2Cc3c([nH]c4ccccc34)[C@H](c3c(Cl)cccc3Cl)N2C(=O)CN1C1CCN(Cc2ccccc2)CC1,-33.4% (active)
25,COC(=O)[C@]12CC[C@@H](C(=O)/C=C/c3cccnc3)[C@@H]1[C@H]1CC[C@@H]3[C@@]4(C)C/C(=C/c5cccnc5)C(=O)C(C)(C)[C@@H]4CC[C@@]3(C)[C@]1(C)CC2,-76.1% (active)
26,CC1(C)c2[nH]c3ccccc3c2C[C@]2(C)[C@H]3C(=O)C=C4[C@@H]5C[C@@](C)(C(N)=O)CC[C@]5(C)CC[C@@]4(C)[C@]3(C)CC[C@@H]12,56.4% (inactive)

# Reference: PubChem BioAssay (NCI)
